# Screening data (PubChem BioAssay)
# An excerpt weighted towards active compounds, which were near 15% of everything screened.
# RORg inh = qHTS for inhibitors of ROR gamma transcriptional activity. actives 5.4% (n = 310,000). AID 2551, 2010. Potency, µM (doses to about 53.6 µM), without a hit: at the top dose activity change, negative = inhibition, most hits filed as inhibitors. Drosophila S2 Gal4-RORgamma UAS-luciferase reporter, 20 h; also: nearly all actives have a fitted effect of over 60% in size
#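 In this cell-based reporter format, copper sulfate (700 uM final) drives Gal4–ROR gamma fusion expression from a metallothionein promoter in Drosophila Schneider cells; compounds preincubated 1 hr, reporter read after 20 hr at ambient temperature.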
# Gal4-VP16 FLuc = VP16 counterscreen qHTS for inhibitors of ROR gamma transcriptional activity; Drosophila S2 Gal4-VP16 UAS-luciferase, luminescence, 20 h; Potency, µM (series often up to 53.6 µM), for the others: at the top dose activity, negative = inhibition, actives largely listed as inhibitors; actives 3.5% (n = 310,000); AID 2546, 2010;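 also: Gal4-VP16 expression switched on by copper sulfate through the metallothionein promoter; nearly all actives have a fitted effect of over 50% in size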
# ELG1 repair inh = qHTS screen for small molecules that inhibit ELG1-dependent DNA repair in human embryonic kidney (HEK293T) cells expressing luciferase-tagged ELG1; HEK293T ELG1-luciferase reporter, luminescence, 16 h; DNA damage induced by 5-fluorouridine; actives 2.3% (n = 330,000); Potency, µM (titrated, usually from 46.1 µM), inactives show at the highest dose activity change, negative = inhibition, usual class: inhibitors; also: nearly all actives have a fitted effect of over 55% in size
#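 Overnight (16 hr) co-exposure of 2,000 cells/well to 5-fluorouridine and compound at 37 °C preceded detection. Luciferase was quantified via ONE-Glo luminescence; loss of signal denotes inhibition.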
# TDP1 cell CPT = qHTS for Inhibitors of human tyrosyl-DNA phosphodiesterase 1 (TDP1): qHTS in cells in presence of CPT; chicken DT40 Tdp1-/-;hTDP1 cells + 20 nM CPT, ATP luminescence, 48 h; AID 686979, 2013; Potency, µM (top dose mostly 46.2 µM), inactives show top-dose activity change, negative = growth inhibition, most hits filed as inhibitors; actives 12% (n = 420,000); also: nearly all actives have a fitted effect of over 55% in size
#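 Cell growth measured by CellTiter-Glo luminescence after a minimum 48 h, 37 C compound exposure with 20 nM CPT in Tdp1-knockout DT40 cells stably expressing hTDP1, seeded 400/well; qHTS titration format.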
# ALOX12 inh = Primary qHTS assay for inhibitors of human arachidonate 12S-lipoxygenase (ALOX12): Round 2; AID 1671190, 2021; purified 12hLO, xylenol orange hydroperoxide absorbance; Potency, µM (titrated, usually from 108 µM), without a hit: at the top dose activity change, negative = inhibition, most hits filed as inhibitors; actives 1.1% (n = 580,000); Polyunsaturated fatty acid lipoxygenase ALOX12 (Homo sapiens), P18054
# Target sequence (P18054 whole entry, looked up): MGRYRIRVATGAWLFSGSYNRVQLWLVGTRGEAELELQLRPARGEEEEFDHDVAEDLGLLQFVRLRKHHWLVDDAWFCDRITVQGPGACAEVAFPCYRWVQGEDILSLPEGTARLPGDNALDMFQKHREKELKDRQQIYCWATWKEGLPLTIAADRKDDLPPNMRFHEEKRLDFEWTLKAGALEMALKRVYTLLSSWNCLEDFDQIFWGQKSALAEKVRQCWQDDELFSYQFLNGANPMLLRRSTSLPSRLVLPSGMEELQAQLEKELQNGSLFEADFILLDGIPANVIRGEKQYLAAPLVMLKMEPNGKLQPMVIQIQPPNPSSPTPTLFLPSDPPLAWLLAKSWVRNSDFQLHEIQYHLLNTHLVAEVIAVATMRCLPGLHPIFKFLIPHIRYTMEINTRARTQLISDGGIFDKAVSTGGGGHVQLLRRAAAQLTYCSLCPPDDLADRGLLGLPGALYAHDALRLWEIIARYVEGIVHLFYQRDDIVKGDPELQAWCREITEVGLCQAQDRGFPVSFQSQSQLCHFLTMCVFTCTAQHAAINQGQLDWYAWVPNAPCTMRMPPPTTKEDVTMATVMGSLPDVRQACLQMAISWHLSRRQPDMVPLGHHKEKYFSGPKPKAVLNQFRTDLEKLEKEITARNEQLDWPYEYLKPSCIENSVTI
#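 Purified human 12hLO at 150 nM in 25 mM Hepes, 0.01% Triton X-100, pH 7.0, preincubated 15 min at room temperature with compound. Reaction started with 40 uM arachidonic acid, 30 min at room temperature. Hydroperoxide measured by Fe-xylenol orange, 573/405 nm absorbance ratio.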
# DT40 TDP1 no CPT = qHTS for Inhibitors of human tyrosyl-DNA phosphodiesterase 1 (TDP1): qHTS in cells in absence of CPT; DT40 Tdp1-/- hTDP1 cells, no CPT, ATP luminescence, 48 h; Potency, µM (top dose mostly 46.2 µM), without a hit: top-dose activity change, negative = growth inhibition, hits mostly inhibitors; actives 15% (n = 420,000); AID 686978, 2013; also: nearly all actives have a fitted effect of over 55% in size
#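 DT40 Tdp1-/-;hTDP1 cells, no CPT (DMSO vehicle only), 400 cells/well; compounds pin-transferred; ≥48 hr, 37 °C; CellTiter-Glo 30 min RT dark, luminescence read.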
# Starred values were filed as active, the others as inactive; ? = inconclusive; · = no result given; ! = not confirmed by another sample; [ ] = dose if it differs, or a comment. Calls follow the shape of the dose curve; as a rule, active = well fitted curve in the direction sought with a large enough effect; inconclusive = small, poorly fitted or top-dose-only effect, or another doubt; inactive = no such curve, though single readings can be large; an effect the other way counts as inactive or inconclusive. % is scaled to controls: 0 for no effect and ±100 for the full control effect; potency is read from the fitted curve at half-maximal effect.
SMILES,RORg inh,Gal4-VP16 FLuc,ELG1 repair inh,TDP1 cell CPT,ALOX12 inh,DT40 TDP1 no CPT
COc1ccccc1N1CCN(CC(O)COc2ccc3c(c2)CCC3)CC1 (stereo not given),-4%,-13%,?,16µM*,25%,?
Cc1cccc(-n2ncc3c(Nc4ccc(F)cc4)ncnc32)c1,-13%,11µM*,?,?,?,?
COc1ccc(-c2c(-c3ccc(OCCN4CCC(C)CC4)cc3O)n[nH]c2C)cc1,·,·,·,·,-10%,·
CCOc1ccc(-c2cn3c(n2)sc2cc(C(=O)NCCCN4CCCCC4)ccc23)cc1,·,·,·,1.6µM*,9%,1.6µM*
CCc1nc2nc(C)cc(C)n2c1Nc1ccc(OC)cc1,·,·,·,?,-29%,18µM*
N#C/C(=C\c1ccccn1)c1ccccn1,-29%,-18%,?,23µM*,?,15µM*
CN(C(=O)CSc1nncn2c1cc1occc12)c1ccccc1,·,·,·,?,-23%,26µM*
Cc1cc(C)nc(NC(=O)Nc2ccc(F)cc2)c1,·,·,·,·,9%,·
Cc1ccsc1C1Nc2ccc3ncccc3c2C2=C1C(=O)CC(C)(C)C2 (stereo not given),?,-21%,12%,13µM*,-23%,?
COc1ccc(C2c3[nH]c4ccccc4c3CCN2Cc2ccoc2)c(F)c1 (stereo not given),11%,6%,13%,?,-9%,16µM*
CN(C)/C=N/c1c(C#N)cnn1-c1ncnc2sc(-c3ccccc3)cc12,18%,2%,18µM*,21µM*,3%,18µM*
Cc1cc(-c2nc(-c3ccncc3)no2)ccc1[N+](=O)[O-],0%,21%,?,15µM*,?,?
Cc1ccc(NC(=O)CN(C)CC(=O)Nc2ccccc2Oc2ccccc2)cc1,-10%,-1%,-4%,8%,-16%,-3%
O=C(NCCc1ccco1)C1CC(=O)N(c2n[nH]c3cccc(F)c23)C1 (stereo not given),·,·,·,·,50%,·
COc1ccc(-c2nc(-c3ccccc3)nc(N3CCN(C)CC3)c2C#N)cc1,-5%,-3%,21µM*,?,-12%,?
Cc1cc2nc(CN(C)Cc3c(C(=O)N(C)C)nc4ccc(Cl)cn34)[nH]c2cc1C,-45%,5%,?,?,1%,?
COc1ccc(N2CCN(CC(=O)Nc3ccccc3C(=O)NCc3ccccc3)CC2)cc1,·,·,7.1µM*,15µM*,-1%,18µM*
Cc1cccc(CNc2nc(-c3ccoc3)nc3ccccc23)c1,5%,3%,·,?,?,21µM*
Cc1ccc(C(C)NC(=S)NC2CCCCC2)c(C)c1 (stereo not given),3.2µM*,3.5µM*,?,?,?,?
Cc1nn(CCc2nc(-c3ccco3)cs2)c2[nH]c(=O)cc(C(F)(F)F)c12,19%,-5%,1%,?,7.9µM*,?
CN(Cc1ccccc1)C(=O)c1ccc(Nc2nc(C(N)Cc3ccccc3)cs2)nc1 (stereo not given),·,·,·,15µM*,4%,13µM*
CC(=O)Nc1ccc(CNC(=O)Cc2c(Cl)cccc2Cl)cc1,·,·,·,·,-49%,·
CC(C)(C)C(=O)Nc1ccc2oc(-c3cncc(Br)c3)nc2c1,·,·,·,·,-3%,·
Cc1cc(C)c(S(=O)(=O)Nc2cnc3ccccc3c2)c(C)c1,5%,-10%,?,?,16µM*!,?
CCCCc1ccc(-c2csc(/C(C#N)=C/c3ccc(-c4ccccc4)cc3)n2)cc1,·,·,·,·,6%,·
SMILES,RORg inh,Gal4-VP16 FLuc,ELG1 repair inh,TDP1 cell CPT,ALOX12 inh,DT40 TDP1 no CPT
CCc1nnc(CC)n1N,·,·,·,·,45%,·
CC1(C)CC(NC(=O)CC(=O)NC2CC(C)(C)NC(C)(C)C2)CC(C)(C)N1,·,·,·,·,-2%,·
Cc1nn(-c2ccc(C(=O)OC(C)C)cc2)c(C)c1[N+](=O)[O-],22%,10%,0%,-1%,-9%,26µM*
COc1cc2cnc(-c3ccccc3)c(-c3ccc([N+](=O)[O-])cc3)c2cc1OC,·,·,?,?,-8%,?
Cc1csc(N/N=C/c2ccccc2F)n1,?,-79%,?,?,-4%,-10%
Cc1nn(-c2ccccc2)c(C)c1Cc1nc(C(C)C)no1,·,·,·,·,65%,·
C[C@H]1CCC(=O)N([C@H](CC#N)Cc2ccccc2)CC1,3%,0%,0%,-6%,0%,-10%
COc1cc2c(cc1OC)C(C[C@H]1CN(C(=O)Cc3cccs3)CC[C@H]1CC(=O)O)=NCC2,·,·,·,·,58%,·
COc1ccc(-c2cnc3c(NC(C)=O)cc(-c4ccsc4)cn23)cc1OC,·,·,·,16µM*,·,21µM*
O=C1CCCC2=C1C(c1ccccc1)NC(=S)N2 (stereo not given),-1%,-21%,?,1%,-10%,-19%
CCN(CC(=O)Nc1ccc(OC)cc1)C(=O)c1ccc2c(c1)NC(=O)CS2,·,·,6%,-12%,8.9µM*,-33%
CCc1ccc(CNC(=O)c2cc(-c3ccc(Cl)s3)nc3ccccc23)cc1,·,·,·,?,-9%,?
CCCOc1ccc(F)cc1-c1cc(C(=O)Nc2ccc(OC)nc2)[nH]n1,·,·,·,?,·,18µM*
CC(C)CCNC(=O)c1onc(CSc2ccccc2)c1C(=O)NCCC(C)C,·,·,·,23µM*,4%,?
Cc1ccc(N=C2SC(C(=O)Nc3ccc(OC(F)(F)F)cc3)C(N)=C2C(=O)Nc2c(C)cc(C)cc2C)cc1 (stereo not given),?,?,-24%,?,?,?
CCCCn1c(=O)n(CC(=O)Nc2ccc(C)cc2)c(=O)c2c1ncn2Cc1ccco1,·,·,·,·,-25%,·
CCOC(=O)C1(Cc2cccc(Cl)c2)CCCN(C(=O)CCSC)C1 (stereo not given),-1%,1%,1%,?,?,?
